Here are results for 39 compounds from the supplement of paper PMC12669032.

The first assay relates to Coprococcus comes. Briefly: growth AUC relative to DMSO control (median of replicates) (fraction); higher = more growth (less inhibition), active = hit call of the paper. Conditions: 20 µM; 24 h;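 active = AUC reduced over 20% with Padj below 0.05 in at least 2 of 3 replicates; inactive = otherwise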. In a few lines:
(§1)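 Gut bacterial monocultures were grown anaerobically at 37 °C in mGAM, starting at OD600 0.05, with 20 µM compound (1% DMSO) in round-bottom 96-well plates under pierced gas-permeable seals. OD600 was read hourly for 24 h. Area under the growth curve (minimum OD set to 0) was normalised to the plate median of DMSO controls, or to row and column medians on the industrial chemical plate. The value is the median of three biological replicates grown on separate days.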
For the compound `CCCN(CCC)c1c([N+](=O)[O-])cc(C(C)C)cc1[N+](=O)[O-]`, the “growth AUC” value was 1.06 (inactive).

Consider `Nc1ccncc1`, for which the “growth AUC” value was 0.95 (inactive).

As to `CCCSP(=O)(OCC)SCCC`, the “growth AUC” value is 1.03 (inactive).

`BrCCBr`: the “growth AUC” value is 1.03 (inactive).

On to `CCCC(Cn1cncn1)c1ccc(Cl)cc1Cl` (configuration not stated), for which the “growth AUC” value was 0.919 (inactive).

As to `Nc1nc(N)nc(NC2CC2)n1`, the “growth AUC” value was 1 (inactive).

`C#CC(C)(C)NC(=O)c1cc(Cl)cc(Cl)c1`: the “growth AUC” value was 1 (inactive).

As to `Oc1ccc(Cl)cc1`, the “growth AUC” value is 0.989 (inactive).

Regarding `CNC(=O)Oc1cccc2c1OC(C)(C)O2`, the “growth AUC” value was 1.02 (inactive).

`CCNc1nc(Cl)nc(NC(C)(C)C#N)n1`: the “growth AUC” value is 0.988 (inactive).

Consider `ClC1=C(Cl)C(Cl)(C2(Cl)C(Cl)=C(Cl)C(Cl)=C2Cl)C(Cl)=C1Cl`, for which the “growth AUC” value is 1.05 (inactive).

As for `COP(=O)(OC)Oc1ccc(S(C)(=O)=O)c(C)c1`, the “growth AUC” value is 0.989 (inactive).

With `CC(C)(C)C(O)C(Oc1ccc(-c2ccccc2)cc1)n1cncn1` (mixture of isomers), the “growth AUC” value was 1 (inactive).

In the case of `CC(C)(C)N(NC(=O)c1ccc(Cl)cc1)C(=O)c1ccccc1`, the “growth AUC” value is 0.995 (inactive).

For the compound `Cc1ccccc1[N+](=O)[O-]`, the “growth AUC” value was 1 (inactive).

Take `CCN(CC)C(=O)C(C)Oc1cccc2ccccc12` (configuration not stated): the “growth AUC” value is 1.01 (inactive).

As for `CCN(CC)C(=O)SCc1ccc(Cl)cc1`, the “growth AUC” value is 0.966 (inactive).

With `CNC(=O)ON=C(CS(C)=O)C(C)(C)C` (configuration not stated), the “growth AUC” value is 1 (inactive).

As to `COP1(=S)OCc2ccccc2O1` (configuration not stated), the “growth AUC” value is 1 (inactive).

For the compound `O=C(O)C(Cl)Cl`, the “growth AUC” value was 0.959 (inactive).

In the case of `N#CN=C1SCCN1Cc1ccc(Cl)nc1`, the “growth AUC” value is 1.04 (inactive).

`CC(C)NC(=O)N1CC(=O)N(c2cc(Cl)cc(Cl)c2)C1=O`: the “growth AUC” value was 1.01 (inactive).

Take `O=[N+]([O-])c1ccccc1`: the “growth AUC” value is 1.03 (inactive).

With `[Cl][Sn]([c]1ccccc1)([c]1ccccc1)[c]1ccccc1`, the “growth AUC” value is 0.0492 (active).

Regarding `Nc1ncn[nH]1`, the “growth AUC” value is 0.974 (inactive).

Consider `CC(C)OC(=O)C(O)(c1ccc(Br)cc1)c1ccc(Br)cc1`, for which the “growth AUC” value is 0.905 (inactive).

As to `CNC1=C(c2cccc(C(F)(F)F)c2)C(=O)C(c2ccccc2)O1` (configuration not stated), the “growth AUC” value was 1.06 (inactive).

As for `O=c1oc2ccccc2c(O)c1C1CC(c2ccc(-c3ccc(Br)cc3)cc2)Cc2ccccc21` (configuration not stated), the “growth AUC” value is 0.856 (inactive).

Another assay has as its system Escherichia coli ED1a. Described as above. Conditions: 20 µM; 24 h. In a few lines: as §1
With `O=C(O)C1(O)c2ccccc2-c2ccc(Cl)cc21` (configuration not stated), the “growth AUC” value is 0.998 (inactive).

For the compound `O=C(O)C(F)(F)C(F)(F)C(F)(F)C(F)(F)C(F)(F)C(F)(F)C(F)(F)F`, the “growth AUC” value was 1 (inactive).

Take `COP(=O)(OC)OC=C(Cl)Cl`: the “growth AUC” value was 1.01 (inactive).

With `CCCN(CC)CC1COC2(CCC(C(C)(C)C)CC2)O1` (configuration not stated), the “growth AUC” value is 1 (inactive).

For `CCOP(=O)(SC(C)CC)N1CCSC1=O` (configuration not stated), the “growth AUC” value was 0.984 (inactive).

Turning to `O=NN(CCO)CCO`, the “growth AUC” value is 0.994 (inactive).

For `CSc1nc(N=[N+]=[N-])nc(NC(C)C)n1`, the “growth AUC” value is 1.02 (inactive).

`COP(=O)(OC)Oc1ccc(S(C)=O)c(C)c1` (configuration not stated): the “growth AUC” value is 0.962 (inactive).

Take `O=C(Nc1ccccc1)N(Cc1ccc(Cl)cc1)C1CCCC1`: the “growth AUC” value was 1 (inactive).

Regarding `CC(C)OC(=O)C(C(=O)OC(C)C)=C1SCCS1`, the “growth AUC” value is 1.01 (inactive).

For the compound `CCC(C)[C@H]1O[C@]2(C=C[C@@H]1C)C[C@@H]1C[C@@H](C/C=C(\C)[C@@H](O[C@H]3C[C@H](OC)[C@@H](O[C@H]4C[C@H](OC)[C@@H](O)[C@H](C)O4)[C@H](C)O3)[C@@H](C)/C=C/C=C3\CO[C@@H]4[C@H](O)C(C)=C[C@@H](C(=O)O1)[C@]34O)O2.CO[C@H]1C[C@H](O[C@H]2[C@H](C)O[C@@H](O[C@@H]3/C(C)=C/C[C@@H]4C[C@@H](C[C@]5(C=C[C@H](C)[C@@H](C(C)C)O5)O4)OC(=O)[C@@H]4C=C(C)[C@@H](O)[C@H]5OC/C(=C\C=C\[C@@H]3C)[C@]54O)C[C@@H]2OC)O[C@@H](C)[C@@H]1O` (some centres not stated), the “growth AUC” value is 1.02 (inactive).

For the compound `CCCN(CCC)c1c([N+](=O)[O-])cc(C(C)C)cc1[N+](=O)[O-]`, the “growth AUC” value was 1.02 (inactive).

Take `Nc1ccncc1`: the “growth AUC” value was 0.99 (inactive).

As to `CCCSP(=O)(OCC)SCCC`, the “growth AUC” value was 1.02 (inactive).

For the compound `BrCCBr`, the “growth AUC” value was 1.03 (inactive).

Turning to `CCCC(Cn1cncn1)c1ccc(Cl)cc1Cl` (configuration not stated), the “growth AUC” value was 0.997 (inactive).

On to `Nc1nc(N)nc(NC2CC2)n1`, for which the “growth AUC” value was 0.982 (inactive).

On to `C#CC(C)(C)NC(=O)c1cc(Cl)cc(Cl)c1`, for which the “growth AUC” value was 0.984 (inactive).

For `Oc1ccc(Cl)cc1`, the “growth AUC” value is 0.967 (inactive).

For `CNC(=O)Oc1cccc2c1OC(C)(C)O2`, the “growth AUC” value was 1 (inactive).

On to `CCNc1nc(Cl)nc(NC(C)(C)C#N)n1`, for which the “growth AUC” value was 1.02 (inactive).

Turning to `ClC1=C(Cl)C(Cl)(C2(Cl)C(Cl)=C(Cl)C(Cl)=C2Cl)C(Cl)=C1Cl`, the “growth AUC” value was 1.04 (inactive).

Consider `COP(=O)(OC)Oc1ccc(S(C)(=O)=O)c(C)c1`, for which the “growth AUC” value is 1 (inactive).

As for `CC(C)(C)C(O)C(Oc1ccc(-c2ccccc2)cc1)n1cncn1` (mixture of isomers), the “growth AUC” value was 1.01 (inactive).

`CC(C)(C)N(NC(=O)c1ccc(Cl)cc1)C(=O)c1ccccc1`: the “growth AUC” value is 1.01 (inactive).

As for `Cc1ccccc1[N+](=O)[O-]`, the “growth AUC” value was 0.997 (inactive).

In the case of `CCN(CC)C(=O)C(C)Oc1cccc2ccccc12` (configuration not stated), the “growth AUC” value was 0.979 (inactive).

On to `CCN(CC)C(=O)SCc1ccc(Cl)cc1`, for which the “growth AUC” value is 1.01 (inactive).

Turning to `CNC(=O)ON=C(CS(C)=O)C(C)(C)C` (configuration not stated), the “growth AUC” value was 1.02 (inactive).

Consider `COP1(=S)OCc2ccccc2O1` (configuration not stated), for which the “growth AUC” value is 0.991 (inactive).

With `O=C(O)C(Cl)Cl`, the “growth AUC” value was 1.01 (inactive).

As to `N#CN=C1SCCN1Cc1ccc(Cl)nc1`, the “growth AUC” value is 0.966 (inactive).

For the compound `CC(C)NC(=O)N1CC(=O)N(c2cc(Cl)cc(Cl)c2)C1=O`, the “growth AUC” value is 1.03 (inactive).

For the compound `O=[N+]([O-])c1ccccc1`, the “growth AUC” value was 1.01 (inactive).

Turning to `[Cl][Sn]([c]1ccccc1)([c]1ccccc1)[c]1ccccc1`, the “growth AUC” value was 0.981 (inactive).

For `Nc1ncn[nH]1`, the “growth AUC” value is 1.02 (inactive).

For the compound `CC(C)OC(=O)C(O)(c1ccc(Br)cc1)c1ccc(Br)cc1`, the “growth AUC” value was 1.01 (inactive).

As for `CNC1=C(c2cccc(C(F)(F)F)c2)C(=O)C(c2ccccc2)O1` (configuration not stated), the “growth AUC” value was 0.998 (inactive).

For the compound `O=c1oc2ccccc2c(O)c1C1CC(c2ccc(-c3ccc(Br)cc3)cc2)Cc2ccccc21` (configuration not stated), the “growth AUC” value is 0.998 (inactive).
